# About 2,100 (0.66%) of roughly 320,000 compounds were called active. Inconclusive results (about 53%) are left out. The call rests on the fitted dose curve; in most records, active means well fitted inhibition curve with a large enough effect in the signal ratio, with a control signal flat (not every such curve was filed as active); inconclusive means small, poorly fitted or top-dose-only effect, or effect the other way, or a change in a side signal; inactive means flat fitted curve, though single readings scatter; the % refers to the signal ratio. The list comes from a sample in which actives are over-represented; it also holds similar structures and randomly drawn compounds.
# Assay: qHTS Assay for Lipid Storage Modulators in Drosophila S3 Cells;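 on cell number change: cells counted by Cell Tracker Red CMTPX staining in the red channel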; on lipid storage change, negative = inhibition: on the % scale 0 is the no-effect control and ±100 the full control effect
# Conditions: BODIPY lipid droplet fluorescence, 18-24 h, cells fed with added oleic acid; cell number change: measured here: cell count max response; series mostly up to 46.1 µM; lipid storage change, negative = inhibition: at the top concentration
# Source text: NIH Molecular Libraries Probe Production Centers Network [MLPCN] NIH Chemical Genomics Center [NCGC] MLPCN Grant: 1 R03 MH085686-01 Assay Submitter (PI): Beller, Mathias; Max-Planck-Institut fur Biophysikalische Chemie NCGC Assay Overview: Storing lipids as a reservoir for energy or the anabolism of elementary metabolites is a common feature of probably all cells and is conserved from bacteria to humans. The universal cellular lipid storage organelle is the so-called lipid storage droplet (LD). Although ubiquitous, LDs share a simple structure composed of a hydrophobic core that harbors the storage lipids, which is shielded by a droplet-specific phospholipid monolayer to which proteins are attached. The current model of LD biogenesis involves an incorporation of the lipid core into the membrane leaflets of the endoplasmic reticulum (ER) followed by a subsequent budding-like maturation of a LD, which ultimately pinches off. Once released, LD volume can increase by localized lipogenesis or fusion of existing droplet. Storage lipids are re-mobilized enzymatically by lipase activity. Lipase regulation in the adipocyte is heavily studied and involves multiple components including catecholamine signaling, the LD-associated proteins Perilipin and comparative gene identification (CGI-58) and at least two lipases named hormone sensitive lipase (HSL) and adipocyte triglyceride lipase (ATGL). LD regulation outside of the adipocyte is poorly understood and only few components are known. However, there is an urgent need to learn more about ectopic fat depots as mislocalized storage of lipids, for example in the liver or muscle, is an eminent health problem associated with insulin resistance or the metabolic syndrome. We developed a laser-scanning cytometer assay to enable 1,536-well screening and combined the results of the small molecules screen with an RNAi database based on lipid storage.
# Triacsin C (Sigma-Aldrich T-4540), an inhibitor of long-chain fatty acyl CoA synthetase that blocks synthesis of triglycerides, was used as a positive control for lipid under-storage. A total of 23 nL of compound solution of different concentrations were transferred to the assay plates using a Kalypsys pin tool equipped with a 1,536-pin array containing 10-nL slotted pins (FP1S10, 0.457-mm diameter, 50.8 mm long; V&P Scientific). One microliter of oleic acid (400 uM) was added, and the plate was lidded with stainless steel rubber gasket lined lids containing pinholes. […] Fluorescence was detected by excitation of the fluorophores with a 488-nm laser on an Acumen Explorer (TTP Lab Tech). The total intensity in channel 2 (500-530 nm) reflected lipid droplet accumulation. Cells were detected using channel 3 (575-640 nm) with 5-um width and 100-um depth filters. The ratio of the number of objects in PMT channel 2 over the number of objects in PMT channel 3 was also calculated. Percent activity was computed relative to an internal control (100% inhibited lipid droplet deposition due to the presence of 20 uM Triacsin C), which was added to 32 wells/plate.
# Potency means the concentration at half of the fitted maximal effect.
Structure (SMILES),"lipid storage change, negative = inhibition",outcome,Potency,cell number change [%]
CCC(O)CNc1nc(-n2nc(C)cc2C)nc2sc3c(c12)CCCC3 (stereo not given),,inactive,,1.08
CCSc1ccc(-c2ccco2)nn1,0.907% (inactive),,,13.6
CCCCn1c(-c2cccc3ccccc23)nc2cc3[nH]c(=O)c(C(C)C)nc3cc21,,,20.6 µM (active),-23
CC(=O)OCCc1c(C)nc2nc[nH]n2c1=O,,,29.1 µM (active),-16.2
CC1CCC(NC(=O)COC(=O)c2cccnc2Cl)CC1 (stereo not given),-3.37% (inactive),,,
CN(C)C(=O)C(NC(=O)c1ccccc1)=C(Cl)Cl,15.3% (inactive),,,
CC(NS(=O)(=O)c1ccc(OCC(=O)NCc2cccnc2)cc1)c1ccccc1 (stereo not given),,,0.651 µM (active),-6.31
Cc1ccc(OCC(=O)NNC(=S)NC(=O)c2ccc(Br)o2)c(C)c1,19.1% (inactive),,,7.54
COc1ccccc1C(=O)N/N=C(\C)CC(=O)Nc1ccc2c(c1)OCCO2,,,16.4 µM (active),22.4
CCOc1ccc(NC(=O)C2CCC(CNc3c(N4CCCCC4)c(=O)c3=O)CC2)cc1 (stereo not given),2.07% (inactive),,,
O=C(OCc1cc(Cl)ccc1OC(F)F)c1cc(S(=O)(=O)O)ccc1O,,,1.64 µM (active),-6.52
O=C1NCCn2ccc(=O)cc21,3.98% (inactive),,,4.17
COc1ccc(-c2cc(C(=O)O)[nH]n2)cc1OC,,,18.4 µM (active),-22.4
O=C(NCCc1ccc(Cl)cc1)Nc1ccc(F)cc1,-17.8% (inactive),,,-2.02
Fc1ccc(-n2c(CN3CCCCC3)n[nH]c2=S)cc1,,,1.64 µM (active),-100
Cc1cc(C)c(S(=O)(=O)N2CCN(S(=O)(=O)N3CCOCC3)CC2)c(C)c1,,inactive,,9.13
CCNC(=S)N1CCN=C1Nc1nc(C)cc(C)n1,-14.2% (inactive),,,8.32
CCOC(=O)C1CCN(CC(O)COCc2ccc3c(c2)OCO3)CC1 (stereo not given),6.44% (inactive),,,
Cc1ccc(CNC(=O)C(Cc2ccccc2)NS(=O)(=O)c2cccs2)cc1 (stereo not given),,inactive,,
COc1ccc(NC(=O)COC(=O)[C@@H]2CCCN2C(=O)c2cccs2)c(OC)c1,-14.7% (inactive),,,-0.232
Cc1cccc(C2c3[nH]c4ccccc4c3CCN2Cc2cccn2-c2ncccn2)c1 (stereo not given),,inactive,,-27.2
CCOCCCNC(=O)C(Cc1ccccc1)NC(=O)c1ccco1 (stereo not given),,,13 µM (active),-1.42
COc1cc(C(=O)NCCc2ccc(F)cc2)c([N+](=O)[O-])cc1OC,,inactive,,
COC(=O)c1cccc(NC(=O)CN2CCN(c3ccc(OC)cc3)CC2)c1,21.8% (inactive),,,6.81
O=C(NCC(F)(F)F)Nc1nnc(C(F)(F)F)s1,0.908% (inactive),,,0.475

Structure (SMILES),"lipid storage change, negative = inhibition",outcome,Potency,cell number change [%]
O=S(=O)(NCCc1ccccn1)c1ccc(-c2ccccn2)s1,5.79% (inactive),,,-6.49
O=C(O)C1CCCN1S(=O)(=O)c1ccccc1 (stereo not given),-1.6% (inactive),,,14
CCOC(=O)CN1C(=O)C2(OCCCO2)c2ccccc21,,,23.1 µM (active),
O=C(c1ccccc1)N1CCn2c1nc1ccccc12,-6.04% (inactive),,,7.4
Cc1ccc(C(=O)NCc2ccco2)cc1S(=O)(=O)N1CCOCC1,-5.7% (inactive),,,-14.2
Cc1ccc(-c2nn(CC(=O)O)c(=O)c3ccccc23)cc1,4.71% (inactive),,,-4.34
O=C(Nc1ccc(Cl)cc1)C1C2CCC3C(CCC21)C3(Cl)Cl (stereo not given),14.4% (inactive),,,-4.94
Cc1oc(/N=C/c2ccccc2)c(C#N)c1C,,inactive,,0.993
CC(=O)c1ccc(N2CCN(C(=O)C(=O)c3cn(CC(=O)N4CCCCCC4)c4ccccc34)CC2)cc1,,,16.4 µM (active),-13.1
COC(=O)c1sc2ncccc2c1OCc1ccccc1Cl,-7.27% (inactive),,,-10.8
COc1cccc(C(=O)COC(=O)C(C)N2C(=O)c3ccccc3C2=O)c1 (stereo not given),2.36% (inactive),,,8.05
Cc1nn(CC(=O)Nc2ccc(N(C)C)cc2)c(C)c1[N+](=O)[O-],,inactive,,-14.5
CCCSc1ccc(-c2nn(-c3ccccc3)cc2/C=C(/C#N)C(=O)N2CCOCC2)cc1,,inactive,,-5
N#C/C(=C/c1ccccc1)C(=O)NCc1ccccc1,,,2.59 µM (active),18.6
CCN1CCN(C(=O)CNC(=O)c2nn(-c3ccc(OC)cc3)c(=O)c3ccccc23)CC1,,inactive,,8.11
O=C(CSc1ncn[nH]1)N1CCN(S(=O)(=O)c2ccccc2)CC1,4.24% (inactive),,,11.4
COc1ccc(/C=C2/SC(=O)N(CCNC(=O)C3COc4ccccc4O3)C2=O)cc1 (stereo not given),7.79% (inactive),,,-11.7
CC(NC(=O)C1CCCCC1)C(=O)NC1=NCCS1 (stereo not given),,,20.6 µM (active),-6.79
Cc1ccsc1C(=O)Nc1ccc2c(c1)OCCO2,1.81% (inactive),,,
O=C1NC(=S)N/C1=C\c1ccc(N2CCOCC2)cc1,-7.79% (inactive),,,
Cc1cccc(C(=O)Nc2ccc(N3CCN(S(C)(=O)=O)CC3)cc2)c1,-0.275% (inactive),,,1.55
Cc1[nH]c2ccccc2c1/C=N/NC(=O)c1cc(C(C)C)[nH]n1,-1.1% (inactive),,,17.7
COC(=O)CN(c1cccc(C(C)=O)c1)S(C)(=O)=O,8.86% (inactive),,,-12.6
CC(=O)C1=C(O)C(=O)N(CCc2c[nH]c3ccccc23)C1c1ccccc1 (stereo not given),27.1% (inactive),,,3.29
CCOCCOc1cccc(C(=O)NC(c2ccccc2)C(C)C)c1 (stereo not given),-3.66% (inactive),,,13.4

Structure (SMILES),"lipid storage change, negative = inhibition",outcome,Potency,cell number change [%]
CC(=O)Nc1ccc(S(=O)(=O)NCCC(=O)NCCOc2ccccc2)cc1,1.4% (inactive),,,-2.82
O=C(CN(Cc1ccc(F)cc1)C(=O)c1csnn1)NC1CCCC1,,inactive,,10.5
CCOC(=O)N1CCN(C(=O)c2ccc3nc(N4CCCCC4)sc3c2)CC1,-10.6% (inactive),,,-1.93
Cc1cccc(C(=O)NCC(=O)OCc2cc(=O)n3ccsc3n2)c1,18.6% (inactive),,,-4.9
CN(C)c1nc(N(C)C)nc(N2CCCCC2)n1,21% (inactive),,,10.3
Cc1ccc(NS(=O)(=O)c2ccc(C(=O)OCC(=O)Nc3cc(C)on3)cc2)cc1,-0.058% (inactive),,,-18.1
CCCOc1ccc(/C=C/c2[nH]c(=O)[nH]c(=O)c2[N+](=O)[O-])cc1OCC,-8.91% (inactive),,,-5.22
CC(=O)Nc1ccc(/C=C(\C#N)C(=O)NC2CCCCC2)cc1,,,20.6 µM (active),6.15
COc1ccc(OCC(NS(=O)(=O)c2ccc(-n3cnnn3)cc2)C(C)C)cc1 (stereo not given),,,0.13 µM (active),
CCOC(=O)N1CCN(C(=O)C2CCN(S(=O)(=O)c3cc(Cl)ccc3Cl)CC2)CC1,9.01% (inactive),,,-24.4
CCCOc1ccc(N2C(=O)CC(N3CCN(c4ccccc4F)CC3)C2=O)cc1 (stereo not given),11.8% (inactive),,,-7.57
Cc1ccc(C2(C)NC(=O)N(CC(=O)Nc3ccc4c(c3)CCC4)C2=O)cc1 (stereo not given),,inactive,,-12.5
COc1ccc(C2/C(=C(/O)c3ccc(C)cc3)C(=O)C(=O)N2c2ccccn2)cc1OC (stereo not given),-1.13% (inactive),,,-0.743
CCCOc1ccc(/C=C2\SC(N)=NC2=O)cc1OC,9.06% (inactive),,,8.06
COc1ccc([N+](=O)[O-])cc1NC(=O)c1ccccc1N(C)S(C)(=O)=O,-5.45% (inactive),,,-12.5
C/C(=N\NC(=O)c1c([N+](=O)[O-])c(C)nn1C)c1ccc(NC(=O)C2CCCC2)cc1,-5.01% (inactive),,,5.28
CCOCCCNC(=O)c1cccs1,,,6.51 µM (active),17.5
C#CCOCCOCCOCCNc1nc(N2CCN(C(=O)[C@H](CCC(=O)O)n3cc(C(N)CO)nn3)CC2)nc(N2CCN(C(=O)[C@H](Cc3cc4ccccc4[nH]3)n3cc(C(N)[C@H](C)CC)nn3)CC2)n1 (stereo not given in full),-13% (inactive),,,10.5
Cc1ccccc1NC(=O)C(=O)NC(C)CCc1ccccc1 (stereo not given),,,7.31 µM (active),7.44
Cc1cccc(-n2c(SCc3cc(=O)n4ccsc4n3)nc3ccccc32)c1,,,14.6 µM (active),-9.74
CCOC(=O)/C(C#N)=C(/C)c1ccc(OC)cc1,,inactive,,
Cc1[nH]c2ccccc2c1C(=O)C(=O)N1CCN(c2ccccc2)CC1,-1.16% (inactive),,,8.19
CCOCCCNC(=O)c1ccc2c(c1)N=C(CC)c1cc(Br)ccc1S2,,inactive,,13.2
CCOC(=O)c1sc2ccc(S(=O)(=O)N3CCOCC3)cc2c1N,-16.1% (inactive),,,-11.9
CCN1CCN(c2nc3sc4c(c3c(=O)n2-c2ccc(OC)cc2)CCCCC4)CC1,-2.33% (inactive),,,-9.24

Structure (SMILES),"lipid storage change, negative = inhibition",outcome,Potency,cell number change [%]
CCC(=O)Nc1nc(C)c(-c2csc(Nc3cccc(O)c3)n2)s1,,,29.1 µM (active),-27
CCc1ccccc1Nc1nc(N)nc(COC(=O)CCS(=O)(=O)c2ccccc2)n1,28.2% (inactive),,,
O=C(COC(=O)/C=C/c1ccccc1)NCc1ccccc1Cl,0.13% (inactive),,,
Cc1ccc(C2(c3noc(CN4C[C@@H](C)O[C@@H](C)C4)n3)CCCC2)cc1,-0.0819% (inactive),,,-4.24
CCOC(=O)C(NC(=O)Nc1ccc(O)cc1)(c1ccccc1)C(F)(F)F (stereo not given),2.59% (inactive),,,14.8
CN1C(=S)SC(C)(C)C1NO (stereo not given),5.34% (inactive),,,1.23
COCCn1c(-c2ccccc2)nc(=S)c2c1CC(C)(C)OC2,,inactive,,
COc1ccc([N+](=O)[O-])cc1NC(=O)c1cccnc1,-20.3% (inactive),,,9.82
CCc1nnc(NC(=O)CSc2nnc(CSc3nc(C)cc(C)n3)o2)s1,7.1% (inactive),,,9.83
CC(=O)Nc1ccc(S(=O)(=O)Nc2nccc(C)n2)cc1,5.67% (inactive),,,1.57
COc1ccc(CNc2nc3ccccc3n2Cc2ccc(Cl)cc2)cc1OC,-0.203% (inactive),,,-0.354
CCOC(=O)C(C)(C)N(Cc1ccc(Cl)cc1)S(=O)(=O)c1ccc(Cl)c([N+](=O)[O-])c1,15.5% (inactive),,,5.39
COc1ccc(S(=O)(=O)N2CCCCC2)cc1NCC(=O)Nc1ccc(C)cc1,11.5% (inactive),,,-1.26
O=C(CCC(=O)OC(C(=O)c1ccccc1)c1ccccc1)Nc1ccccc1 (stereo not given),,,0.731 µM (active),-23.6
COc1cc(-c2noc(CCC(=O)NC3CCCC3)n2)cc(OC)c1OC,,inactive,,-0.87
c1ccc(CN(Cc2ccco2)C(c2ccncc2)c2nnnn2C2CCCC2)cc1 (stereo not given),,inactive,,
CCN(CC)S(=O)(=O)c1ccc(NN=C2CCN(C(C)C)CC2)c([N+](=O)[O-])c1,-5.99% (inactive),,,1.2
Cc1cc(C)c(O)c(-c2cc(C(=O)Nc3cccnc3)[nH]n2)c1,-22.1% (inactive),,,-5.15
COc1ccc(CSc2nnc(CNS(C)(=O)=O)o2)cc1,,inactive,,8.09
CCc1c(C)sc(NC(=S)N2CCN(C(=O)C3CCCO3)CC2)c1C(=O)OC (stereo not given),,inactive,,
COc1ccc(NC(=O)CCn2c(=O)c3cccn3c3ccccc32)cc1,,inactive,,-20.6
COc1ccc(NC(=O)CSc2nc3scc(C)c3c(=O)[nH]2)cc1,19.3% (inactive),,,11.6
O=c1oc(-c2cccs2)nc2ccccc12,-17.8% (inactive),,,0.728

# From PubChem BioAssay AID2685 (National Center for Advancing Translational Sciences (NCATS), 2010)
